Records with an inconclusive call do not appear. Calls of active or inactive are those of the source. The calls were made as follows: active = hit-call score of the fitted dose curve at least 0.9, where 1 is the maximum; inconclusive = response in the unintended direction; inactive = score below 0.9.

The results in this text go back to PubChem BioAssay (EPA / NIEHS).

Read-out in the assay: ABC Transporter (ABCB11), ABCB11 (gene 8647)
In words: CLD_ABCB11_6hr: CellzDirect (CLD) Gene Expression Assay for ABC Transporter (ABCB11) at 6 hours (AID 2283675).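 Also: hits raise ABCB11 mRNA level so AC50 marks induction.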 The protocol:
CLD_6hr is a cell-based, multiplexed-readout assay that uses hepatocyte, a human liver primary cell, with measurements taken at 6 hours after chemical dosing in a 96-well plate.CLD_ABCB11_6hr is one of 16 assay component(s) measured or calculated from the CLD_6hr assay. It is designed to make measurements of mRNA induction, a form of inducible reporter, as detected with chemiluminescence signals by Quantitative Nuclease Protection Assay (qNPA) technology.Data from the assay component CLD_ABCB11_6hr was analyzed at the endpoint, CLD_ABCB11_6hr, in the positive analysis fitting direction relative to DMSO as the negative control and baseline of activity. Using a type of inducible reporter, gain-of-signal activity can be used to understand changes in the reporter gene as they relate to the gene ABCB11. Furthermore, this assay endpoint can be referred to as a primary readout. To generalize the intended target to other relatable targets, this assay endpoint is annotated to the transporter intended target family, where subfamily is ABC transporter.
Human hepatocyte cultures were treated daily for two consecutive days with fresh dosing solutions containing appropriate concentrations of the 320 ToxCast chemicals (chemical identities were blinded to CellzDirect and other ToxCast collaborators), vehicle control (0.2% DMSO), and positive control inducers as summarized in Table 1. Due to the large number of treatment groups and chemicals examined, the ToxCast chemicals were divided into two groups (spanning two independent cultures of hepatocytes from separate donor preparations (Hu778: ToxCast plates 1 and 2; Hu776: ToxCast plates 3 and 4). Each preparation of human hepatocyte cultures was treated with respective vehicle control, medium only control, set of six positive controls/reference chemicals for the five hepatic receptor pathways, and a subset of eight of the ToxCast chemicals (indoxacarb, pyrithiobac-sodium, norflurazon, cyhalofop-butyl, methomyl, thiram, acetochlor, and propiconazole). These replicate data, coupled with internal replicates designed within the blinded ToxCast chemical library, provided additional data to evaluate interindividual differences between hepatocyte preparations and their potential impact on chemical profiles.Cell morphology and integrity were evaluated using phase-contrast microscopy as an indicator of hepatocyte cell health (Tyson & Green, 1987). Cultures for each treatment group (i.e., media, vehicle [0.2% DMSO], positive control inducers [multiple concentrations], and the ToxCast chemicals [multiple concentrations]) were observed and cell morphology was assessed relative to vehicle control cultures at each harvest time point (0, 6, 24, or 48 h). […] Images were evaluated at the conclusion of the study to assess changes in cell integrity and account for the effects of chemical exposure on uncharacteristic changes in concentration-dependent gene expression profiles. The results from these determinations of apparent cytotoxicity were annotated (yes/no) alongside the corresponding qNPA data for reference.At the conclusion of each treatment period, hepatocyte cultures (96-well) were washed with 1 volume of HBSS, lysed by addition of 25 ul ArrayPlate lysis buffer (HTG, Tucson, AZ), and 70 ul/well of Denaturation Oil, denatured by incubation at 95C for 10 min, and frozen at approximately -70C until analysis by nuclease protection assay (qNPA) (Roberts et al., 2007). For qNPA analysis, cell lysates were thawed at 50C for approximately 30 min, qNPA probes were added, and samples were incubated at 95C for 10 min to begin the detection process by denaturing the target RNA, dissociating the duplexes and secondary structure hybridization. At the conclusion of the hybridization period, S1 nuclease reagent was added to each sample to digest all nonprotected nucleotides at 50C for 60-90 min. […]
On to `COC(=O)c1ccccc1C(=O)OC`, for which the molecule was classed as inactive. `N#Cc1nn(-c2c(Cl)cc(C(F)(F)F)cc2Cl)c(N)c1S(=O)C(F)(F)F` (stereo not given): the molecule was called inactive. Under `CCCN(CCC)c1c([N+](=O)[O-])cc(S(N)(=O)=O)cc1[N+](=O)[O-]` stands “inactive”. For `COc1nc(C)nc(NC(=O)NS(=O)(=O)c2ccccc2CCC(F)(F)F)n1` the value was “inactive”; for `CCCCNC(=O)OCC#CI`, “inactive”.

With `CCON=C(CC)C1=C(O)CC(c2c(C)cc(C)cc2C)CC1=O` (stereo not given), the call was inactive.

In the case of `COC(=O)N(OC)c1ccccc1COc1ccn(-c2ccc(Cl)cc2)n1`, the molecule was classed as inactive. As to `Cc1c(F)c(F)c(COC(=O)C2C(/C=C(\Cl)C(F)(F)F)C2(C)C)c(F)c1F` (stereo not given), the result was inactive. As to `COc1ccc(C(c2ccc(OC)cc2)C(Cl)(Cl)Cl)cc1`, the molecule was called inactive. On to `Cc1ccc(-c2c(Cl)nc(C#N)n2S(=O)(=O)N(C)C)cc1`, for which the result was inactive. Under `C=CCC1=C(C)[C@@H](OC(=O)[C@@H]2[C@@H](C=C(C)C)C2(C)C)CC1=O` stands “inactive”; under `CCCCOC(=O)c1ccccc1C(=O)OCCCC`, “inactive”. For the molecule `CO/C=C(/C(=O)OC)c1ccccc1Oc1cc(Oc2ccccc2C#N)ncn1`, the molecule was called inactive. For `COC(=O)C=C(C)OP(=O)(OC)OC` the value was “inactive”; for `CC(C)(C)c1ccc(CSc2cnn(C(C)(C)C)c(=O)c2Cl)cc1`, “inactive”. Under `Oc1ccccc1-c1ccccc1` stands “inactive”. For `CCOP(=S)(OCC)SCn1c(=O)oc2cc(Cl)ccc21` the value was “inactive”; for `CCCCC(CC)COC(=O)c1ccccc1C(=O)OCC(CC)CCCC` (stereo not given), “inactive”. As for `CCOC(=O)CC(SP(=S)(OC)OC)C(=O)OCC` (stereo not given), the molecule was called inactive. Under `CCOC(=O)C(Cl)Cc1cc(-n2nc(C)n(C(F)F)c2=O)c(F)cc1Cl` (stereo not given) stands “inactive”; under `COc1nc(C)nc(NC(=O)NS(=O)(=O)c2ccccc2Cl)n1`, “inactive”; under `C#CCOS(=O)OC1CCCCC1Oc1ccc(C(C)(C)C)cc1` (stereo not given), “inactive”.

Consider `O=C(O)c1nc(Cl)ccc1Cl`, for which the call was inactive. With `N#Cc1cc(Br)c(O)c(Br)c1`, the outcome was inactive.

As to `CCOc1cc(Oc2ccc(C(F)(F)F)cc2Cl)ccc1[N+](=O)[O-]`, the call was inactive.

On to `COP(N)(=O)SC` (stereo not given), for which the call was inactive. For `CN(C)C(=S)SSC(=S)N(C)C` the value was “inactive”. Under `CCc1nn(C)c(C(=O)NCc2ccc(C(C)(C)C)cc2)c1Cl` stands “inactive”; under `OC(c1ccc(Cl)cc1)(c1cncnc1)c1ccccc1Cl` (stereo not given), “inactive”. As to `CC(Oc1ccc(Cl)cc1Cl)C(=O)O` (stereo not given), the result was inactive. Under `COP(=S)(OC)Oc1nc(Cl)c(Cl)cc1Cl` stands “inactive”; under `CNC(=S)S`, “inactive”. For `COC(=O)C(C)Oc1ccc(Oc2ccc(Cl)cc2Cl)cc1` (stereo not given) the value was “inactive”. Under `CCCCNC(=O)n1c(NC(=O)OC)nc2ccccc21` stands “inactive”; under `CS/C(C)=N/OC(=O)N(C)SN(C)C(=O)O/N=C(\C)SC`, “inactive”.
